# Values without a mark were called inactive. For part of these data: Entries with a potency or affinity are not part of this list. Calls of active or inactive are those of the source. The rule behind the calls is not given here.
# How the values were obtained:
# [1] = Ebola virus entry assay, green fluorescence channel
# [2] = Ebola virus entry assay, blue channel fluorescence
# [3] = Ebola virus entry assay, ratio channel
# [4] = Ebola virus entry assay, green channel fluorescence
# [5] = Ebola virus entry assay, reporter ratio channel; Channel type: primary
# [6] = Ebola virus entry assay, blue channel (ratio component)
# Throughout, for efficacy: 0% is about no effect.
SMILES,efficacy [1],outcome [2],outcome [3],outcome [4],outcome [5],outcome [6],AC50 [2],AC50 [3],AC50 [5]
CC(O)COc1ccccc1 (stereo not drawn),11.7%,inactive,inactive,inactive,inactive,inactive,,,
C[C@@H](O)[C@H]1C(=O)N2C(C(=O)O)=C([C@H]3CCCO3)S[C@H]12,-19.1%,inactive,inactive,inactive,inactive,inactive,,,
C[C@]12C=CC(=O)C=C1CC[C@H]1[C@@H]3C[C@@H](O)[C@](O)(C(=O)CO)[C@@]3(C)C[C@H](O)[C@@]12F,17%,inactive,inactive,inactive,inactive,inactive,,,
CC(=O)N1CCN(c2ccc(O)cc2)CC1,19.8%,inactive,inactive,inactive,inactive,inactive,,,
CCOC(CN1CCN(CC(C)C(=O)c2ccccc2)CC1)c1ccccc1 (stereo not drawn),11.6%,,,inactive,inactive,inactive,7.08 µM (active),10 µM (active),
NCC1CCC(C(=O)Oc2ccc(CCC(=O)O)cc2)CC1 (stereo not drawn),32.3%,inactive,inactive,inactive,inactive,inactive,,,
CCOC(=O)c1ccc(C#Cc2ccc3c(c2)C(C)(C)CCS3)nc1,24%,inactive,inactive,inactive,inactive,inactive,,,
NS(=O)(=O)c1cc(C(=O)O)c(NCc2ccco2)cc1Cl,-30.8%,inactive,inactive,inactive,inactive,inactive,,,
Nc1ccc(C(=O)NCC(=O)O)cc1,34%,inactive,inactive,inactive,inactive,inactive,,,
Cc1ccc2c(Cl)cc(Cl)c(O)c2n1,-13.1%,inactive,inactive,inactive,inactive,inactive,,,
CC(=O)Oc1ccc(C2(c3ccc(OC(C)=O)cc3)C(=O)Nc3ccccc32)cc1,-16%,inactive,inactive,inactive,inactive,inactive,,,
CC(=O)OC[C@H]1O[C@@](COC(C)=O)(O[C@H]2O[C@H](COC(C)=O)[C@@H](OC(C)=O)[C@H](OC(C)=O)[C@H]2OC(C)=O)[C@@H](OC(C)=O)[C@@H]1OC(C)=O,9.99%,inactive,inactive,inactive,inactive,inactive,,,
CC(NC(CCc1ccccc1)C(=O)O)C(=O)N1C(=O)N(C)CC1C(=O)O (stereo not drawn),-14.7%,inactive,inactive,inactive,inactive,inactive,,,
O=C(O)COC(=O)Cc1ccccc1Nc1c(Cl)cccc1Cl,31.8%,inactive,inactive,inactive,inactive,inactive,,,
CC[N+](CC)(CC(=O)Nc1c(C)cccc1C)Cc1ccccc1,-14.7%,inactive,inactive,inactive,inactive,inactive,,,
CCc1cccc2c(CCO)c[nH]c12,-22.1%,inactive,inactive,inactive,inactive,inactive,,,
CNC(=O)CN(CCN(CCN(CC(=O)[O-])CC(=O)NC)CC(=O)[O-])CC(=O)[O-].O.[Gd+3],-24.9%,inactive,inactive,inactive,inactive,inactive,,,
CCC1NC(=O)c2cc(S(N)(=O)=O)c(Cl)cc2N1 (stereo not drawn),-10.3%,inactive,inactive,inactive,inactive,inactive,,,
CCOc1cc(N)c(Cl)cc1C(=O)NCC1CN(Cc2ccc(F)cc2)CCO1 (stereo not drawn),26.3%,inactive,inactive,inactive,,inactive,,,39.8 µM (active)
Cc1c(Cl)cccc1Nc1ccccc1C(=O)O,13.8%,inactive,inactive,inactive,inactive,inactive,,,

SMILES,efficacy [1],outcome [2],outcome [3],outcome [4],outcome [5],outcome [6],AC50 [2],AC50 [3],AC50 [5]
CC(=O)O[C@H]1C[C@@H]2CC[C@@H]3[C@H](CC[C@@]4(C)[C@H]3C[C@H]([N+]3(C)CCCCC3)[C@@H]4OC(C)=O)[C@@]2(C)C[C@@H]1N1CCCCC1,-18%,inactive,inactive,inactive,inactive,inactive,,,
COc1ccc2cc(C=O)ccc2c1,-11.5%,inactive,inactive,inactive,inactive,inactive,,,
OC[C@@H](O)[C@@H](O)[C@H](O)[C@H](O)CO,11.8%,inactive,inactive,inactive,inactive,inactive,,,
Cc1[nH]c(C)c(Cl)c(=O)c1Cl,22.5%,inactive,inactive,inactive,inactive,inactive,,,
C[N+]1(C)CCC(=C(c2ccccc2)c2ccccc2)CC1,-9.5%,inactive,inactive,inactive,inactive,inactive,,,
O=C1c2ccccc2C(=O)C1c1ccc(Br)cc1,-9.92%,inactive,inactive,inactive,inactive,inactive,,,
C[N+]1(CC2COC(c3ccccc3)(C3CCCCC3)O2)CCCCC1 (stereo not drawn),48.1%,inactive,inactive,inactive,inactive,inactive,,,
CCCn1cnc2c1c(=O)n(CCCCC(C)=O)c(=O)n2C,33.9%,inactive,inactive,inactive,inactive,inactive,,,
CNC1CCCN(c2c(F)cc3c(=O)c(C(=O)O)cn(C4CC4)c3c2OC)C1 (stereo not drawn),-29.7%,inactive,inactive,inactive,inactive,inactive,,,
Cc1ccc(O)c(-n2nc3ccccc3n2)c1,21%,inactive,inactive,inactive,inactive,inactive,,,
CC(C)(C)C(=O)NCCCC(=O)O,-17.8%,inactive,inactive,inactive,inactive,inactive,,,
CCCCN(CCN(CCCC)C(=O)N1CCOCC1)C(=O)N1CCOCC1,15.6%,inactive,inactive,inactive,inactive,inactive,,,
CC(=O)OCC(=O)[C@@]1(O)CCC2C3CCC4=CC(=O)CC[C@]4(C)C3[C@@H](O)C[C@@]21C (stereo partly drawn),-12.5%,inactive,inactive,inactive,inactive,inactive,,,
Nc1nc2ncc(CNc3ccc(C(=O)N[C@@H](CCC(=O)O)C(=O)O)cc3)nc2c(=O)[nH]1,12.4%,inactive,inactive,inactive,inactive,inactive,,,
N[C@H]1CN(c2c(F)cc3c(=O)c(C(=O)O)cn(C4C[C@@H]4F)c3c2Cl)CC12CC2 (stereo partly drawn),-25.5%,inactive,inactive,inactive,inactive,inactive,,,
O=C(O)CN(CCOCCOCCN(CC(=O)O)CC(=O)O)CC(=O)O,19.2%,inactive,inactive,inactive,inactive,inactive,,,
Cc1cc(O)c(C)c(C)c1O,-20.2%,inactive,inactive,inactive,inactive,inactive,,,
CCOC(=O)[C@@](C)(N)Cc1ccc(O)c(O)c1,38.1%,inactive,inactive,inactive,inactive,inactive,,,
C=Cc1c(C)c2cc3[nH]c(cc4nc(cc5nc(cc1[nH]2)C(C)=C5CCC(=O)O)C(CCC(=O)O)=C4C)c(C)c3C=C,15.1%,inactive,inactive,inactive,inactive,inactive,,,
O=C(NN1CCCC1)NS(=O)(=O)c1ccc(Cl)cc1,-14.3%,inactive,inactive,inactive,inactive,inactive,,,

SMILES,efficacy [1],outcome [2],outcome [3],outcome [4],outcome [5],outcome [6],AC50 [2],AC50 [3],AC50 [5]
O=C(Oc1cccc2cccnc12)c1ccccc1,-27.7%,inactive,inactive,inactive,inactive,inactive,,,
CCOC(=O)N1CCC(n2c(=O)[nH]c3cc(Cl)ccc32)CC1,43.9%,inactive,inactive,inactive,inactive,inactive,,,
CC1(C)CCC(C)(C)c2cc(NC(=O)c3ccc(C(=O)O)cc3)ccc21,21.8%,inactive,inactive,inactive,inactive,inactive,,,
O=C1O[C@H]([C@@H](O)CO)C(O)=C1O,-34.4%,inactive,inactive,inactive,inactive,inactive,,,
Cc1cn([C@H]2C[C@H](F)[C@@H](CO)O2)c(=O)[nH]c1=O,-14.7%,inactive,inactive,inactive,inactive,inactive,,,
O=C(NOCC1CC1)c1ccc(F)c(F)c1Nc1ccc(I)cc1Cl,18.5%,,,inactive,,inactive,7.94 µM (active),15.8 µM (active),15.8 µM (active)
O=C(O)[C@H](O)[C@@H](O)[C@H](O[C@@H]1O[C@H](CO)[C@H](O)[C@H](O)[C@H]1O)[C@H](O)CO,24.3%,inactive,inactive,inactive,inactive,inactive,,,
O=C1Nc2cc(Cl)ccc2Oc2ccccc21,-23%,inactive,inactive,inactive,inactive,inactive,,,
O=c1ccc2ccccc2o1,11.1%,inactive,inactive,inactive,inactive,inactive,,,
NCCc1cnc[nH]1,13.4%,inactive,inactive,inactive,inactive,inactive,,,
NC1=NCC2c3ccccc3Cc3ccccc3N12 (stereo not drawn),22.9%,inactive,inactive,inactive,inactive,inactive,,,
CC(=O)Oc1ccc(C(=C2CCCCC2)c2ccc(OC(C)=O)cc2)cc1,-12.6%,inactive,inactive,inactive,inactive,inactive,,,
CC1=CC(=O)c2ccccc2C1=O,12.6%,inactive,inactive,inactive,inactive,inactive,,,
NC(CSCC(=O)O)C(=O)O (stereo not drawn),-16%,inactive,inactive,inactive,inactive,inactive,,,
CC(C)NC(=O)c1ccc(C=O)cc1,10.7%,inactive,inactive,inactive,inactive,inactive,,,
OC[C@]1(O)OC[C@@H](O)[C@H](O)[C@@H]1O,-31%,inactive,inactive,inactive,inactive,inactive,,,
COc1cc(NS(=O)(=O)c2ccc(N)cc2)ncn1,14.9%,inactive,inactive,inactive,inactive,inactive,,,
CCN(CC)C(=O)C1CN2CCc3cc(OC)c(OC)cc3C2CC1OC(C)=O (stereo not drawn),-20.8%,inactive,inactive,inactive,inactive,inactive,,,

# Source: PubChem BioAssay (NCATS)
